This note sets out measurements from the antibiotic and cytotoxicity screens of Wong et al. (2023).

In all, about 39,000 compounds went through this assay and about 1,500 (3.8%) were called active. For the sample, actives were picked, then their nearest neighbours and some compounds at random.

This test has as its system HSkMC (human skeletal muscle cells). The experiment in a line: cytotoxicity call (relative viability < 0.9). Conditions: 10 µM.
For `C[C@@H]1CCCCO[C@@H](CN(C)Cc2ccc(Cl)c(Cl)c2)[C@@H](C)CN([C@@H](C)CO)C(=O)c2cc(NC(=O)NC3CCCCC3)ccc2O1`, the cytotoxicity call is “inactive”.

In the case of `COc1ccc(NC(=O)N(C)C[C@@H]2Oc3ccc(NS(=O)(=O)c4c(C)noc4C)cc3C(=O)N([C@@H](C)CO)C[C@@H]2C)cc1`, the cytotoxicity call is “inactive”.

On to `C[C@H](CO)N1C[C@H](C)[C@@H](CN(C)CC2CCCCC2)Oc2c(NC(=O)Nc3ccc(C(F)(F)F)cc3)cccc2C1=O`, for which the cytotoxicity call is “active”.

As to `CCC1(O)C(=O)OCc2c1cc1n(c2=O)Cc2cc3c(CN(C)C)c(O)ccc3nc2-1.Cl` (configuration not stated), the cytotoxicity call is “inactive”.

Regarding `COCCNC(=O)C[C@@H]1CC[C@H]2[C@@H](COc3ccc(NC(=O)Nc4cccc(F)c4)cc3C(=O)N2C)O1`, the cytotoxicity call was “inactive”.

With `COc1ccc(S(=O)(=O)Nc2ccc3c(c2)C(=O)N([C@@H](C)CO)C[C@H](C)[C@@H](CN(C)C(=O)c2ccccc2)OCCCC[C@H](C)O3)cc1`, the cytotoxicity call is “inactive”.

For the molecule `C[C@H]1CN([C@@H](C)CO)S(=O)(=O)c2ccc(Br)cc2O[C@@H]1CN(C)Cc1cccc(F)c1`, the cytotoxicity call was “inactive”.

Turning to `C[C@@H]1CN([C@H](C)CO)C(=O)c2cccc(NC(=O)CCCCCC(=O)Nc3ccccc3N)c2O[C@H]1CN(C)CC1CCCCC1`, the cytotoxicity call is “inactive”.

On to `O=C1CN(S(=O)(=O)Cc2ccccc2)C[C@H]2[C@H](c3ccc(C#Cc4cccc(F)c4)cc3)[C@@H](CO)N12`, for which the cytotoxicity call was “inactive”.

With `CC(C)/C(=N/O)c1ccccc1`, the cytotoxicity call was “inactive”.

Take `CCC(=O)Nc1ccc2c(c1)OC[C@H](C)N(C(=O)CN1CCOCC1)C[C@@H](C)[C@@H](OC)CN(C)C2=O`: the cytotoxicity call is “inactive”.

Consider `O=C(CCCCC(=O)N/N=C/c1cc(I)cc(I)c1O)NO`, for which the cytotoxicity call is “inactive”.

On to `COc1ccc(S(=O)(=O)N(C)C[C@H]2Oc3c(NC(=O)Nc4c(C)noc4C)cccc3C(=O)N([C@@H](C)CO)C[C@H]2C)cc1`, for which the cytotoxicity call is “inactive”.

As for `COc1ccc(S(=O)(=O)Nc2ccc3c(c2)CC(=O)N([C@@H](C)CO)C[C@H](C)[C@H](CN(C)Cc2ccc(Cl)c(Cl)c2)O3)cc1`, the cytotoxicity call is “active”.

`C[C@H](CO)N1C[C@H](C)[C@H](CN(C)CC2CCCCC2)OCCCC[C@H](C)Oc2ccc(NS(=O)(=O)c3ccc(Cl)cc3)cc2C1=O`: the cytotoxicity call was “inactive”.

Consider `Cc1noc(C)c1NC(=O)Nc1cccc2c1O[C@@H](CN(C)C(=O)NC(C)C)[C@H](C)CN([C@@H](C)CO)C2=O`, for which the cytotoxicity call was “inactive”.

Regarding `C[C@H]1CN([C@@H](C)CO)C(=O)c2cc(NC(=O)Cc3cn(C)c4ccccc34)ccc2O[C@H]1CN(C)Cc1ccc(Oc2ccccc2)cc1`, the cytotoxicity call was “inactive”.

As to `O=C(O)Cn1c(=O)n(CC(=O)O)c2ccccc21`, the cytotoxicity call was “inactive”.

For the molecule `C[C@@H]1CCCCO[C@@H](CN(C)Cc2ccc(C(F)(F)F)cc2)[C@@H](C)CN([C@@H](C)CO)C(=O)c2cc(NS(=O)(=O)c3ccccc3)ccc2O1`, the cytotoxicity call was “inactive”.

For the molecule `NC(=O)C1N=CN([C@@H]2O[C@H](CO)[C@@H](O)[C@H]2O)C1=O` (some centres not stated), the cytotoxicity call was “inactive”.

For the molecule `COc1ccc(S(=O)(=O)Nc2ccc3c(c2)C(=O)N([C@H](C)CO)C[C@@H](C)[C@H](CN(C)Cc2ccc(Cl)c(Cl)c2)OCCCC[C@@H](C)O3)cc1`, the cytotoxicity call is “inactive”.

In the case of `CC(C)NC(=O)N(C)C[C@@H]1Oc2ccc(NS(=O)(=O)c3cccs3)cc2C(=O)N([C@@H](C)CO)C[C@H]1C`, the cytotoxicity call was “inactive”.

With `COCCOC(=O)N1C(=O)[C@@]2(c3cc(C#Cc4ccc(OC)cc4)ccc31)[C@H](c1ccc(OCCO)cc1)N1[C@H](c3ccccc3)[C@H](c3ccccc3)OC(=O)[C@H]1[C@@H]2C(N)=O`, the cytotoxicity call is “inactive”.

Turning to `Cc1ccc(S(=O)(=O)Nc2ccc3c(c2)C(=O)N([C@H](C)CO)C[C@H](C)[C@@H](CN(C)Cc2ccc(Cl)c(Cl)c2)OCCCC[C@H](C)O3)cc1`, the cytotoxicity call is “inactive”.

On to `Cc1noc(C)c1NC(=O)Nc1ccc2c(c1)C(=O)N([C@@H](C)CO)C[C@H](C)[C@H](CN(C)C(=O)NC(C)C)O2`, for which the cytotoxicity call was “inactive”.

`C=CCNC(=O)[C@H]1CCCN(S(C)(=O)=O)C1`: the cytotoxicity call is “inactive”.

Consider `C[C@@H]1CCCCO[C@@H](CN(C)Cc2ccc(C(=O)O)cc2)[C@@H](C)CN([C@H](C)CO)C(=O)c2cc(NC(=O)CCC(F)(F)F)ccc2O1`, for which the cytotoxicity call is “inactive”.

`C[C@H]1CN([C@@H](C)CO)C(=O)c2cc(NC(=O)Nc3ccccc3)ccc2O[C@H]1CN(C)C(=O)Nc1cccc2ccccc12`: the cytotoxicity call was “inactive”.

For the molecule `CC(C)(C)[S@@](=O)N1Cc2cc(C(=O)NCCc3ccncc3)nc(-c3cccc(-c4ccccc4)c3)c2[C@H]1CCO`, the cytotoxicity call was “active”.

Consider `C[C@H](CO)N1C[C@H](C)[C@@H](CN(C)Cc2cccc(C(F)(F)F)c2)OCc2ccccc2-c2c(n(C)c3ccccc23)C1=O`, for which the cytotoxicity call is “inactive”.

`CO[C@H]1CN(C)C(=O)c2cc(NS(=O)(=O)c3cn(C)cn3)ccc2OC[C@@H](C)N(Cc2cccc(F)c2)C[C@H]1C`: the cytotoxicity call is “inactive”.

Consider `COc1ccc2c3c([nH]c2c1)[C@H](CO)N(CC1CCCC1)C[C@]13CCN(CC1)C(=O)Nc1cccc(c1)F`, for which the cytotoxicity call is “inactive”.

As for `C=CC[C@H](CC(=O)N[C@@H](CO)Cc1ccccc1)C(=O)N[C@@H](COC(=O)[C@@H](CC=C)Cc1ccc(F)cc1)Cc1c[nH]c2ccccc12`, the cytotoxicity call was “inactive”.

Turning to `COc1ccc(S(=O)(=O)Nc2ccc3c(c2)CC(=O)N([C@@H](C)CO)C[C@@H](C)[C@H](CN(C)Cc2ccc(Oc4ccccc4)cc2)O3)cc1`, the cytotoxicity call is “inactive”.

For `C[C@@H]1CN([C@@H](C)CO)C(=O)Cc2cc(NC(=O)Nc3ccccc3)ccc2O[C@H]1CN(C)Cc1ccc(C(F)(F)F)cc1`, the cytotoxicity call was “active”.

In the case of `C[C@@H]1CN([C@H](C)CO)C(=O)c2cc(NC(=O)Nc3cccc4ccccc34)ccc2O[C@H]1CN(C)C(=O)NC1CCCCC1`, the cytotoxicity call is “active”.

`Cc1ccc(Oc2ccc(CN)cc2)cc1`: the cytotoxicity call was “inactive”.

Turning to `C[C@@H]1CCCCO[C@@H](CN(C)C(=O)C2CCCCC2)[C@H](C)CN([C@@H](C)CO)C(=O)c2cc(NC(=O)Nc3ccccc3)ccc2O1`, the cytotoxicity call is “inactive”.

Regarding `COc1ccc(S(=O)(=O)Nc2ccc3c(c2)C(=O)N([C@@H](C)CO)C[C@@H](C)[C@@H](CN(C)CC2CCCCC2)OCCCC[C@H](C)O3)cc1`, the cytotoxicity call was “inactive”.

Consider `COc1ccc(S(=O)(=O)Nc2ccc3c(c2)C(=O)N([C@@H](C)CO)C[C@H](C)[C@H](CN(C)Cc2ccc(C(F)(F)F)cc2)OCCCC[C@H](C)O3)cc1`, for which the cytotoxicity call is “active”.

As for `Nc1nc(=O)n([C@@H]2CS[C@H](CO)O2)cc1F`, the cytotoxicity call is “inactive”.

In the case of `COc1ccc(NC(=O)Nc2ccc3c(c2)CC(=O)N([C@H](C)CO)C[C@@H](C)[C@@H](CN(C)Cc2ccc(Oc4ccccc4)cc2)O3)cc1`, the cytotoxicity call is “inactive”.

With `C[C@@H]1CN([C@H](C)CO)C(=O)c2cccc(NC(=O)Nc3ccc(C(F)(F)F)cc3)c2O[C@H]1CN(C)C(=O)Nc1cccc2ccccc12`, the cytotoxicity call was “inactive”.

On to `COc1ccc(S(=O)(=O)Nc2ccc3c(c2)CC(=O)N([C@@H](C)CO)C[C@H](C)[C@H](CN(C)Cc2ccc(-c4ccccc4)cc2)O3)cc1`, for which the cytotoxicity call is “active”.

`Cc1n[nH]c(NCc2ccco2)nc1=O`: the cytotoxicity call is “inactive”.

In the case of `C[C@H]1CN([C@@H](C)CO)C(=O)Cc2cc(NC(=O)Nc3ccc(F)cc3)ccc2O[C@@H]1CN(C)Cc1ccc(C(F)(F)F)cc1`, the cytotoxicity call is “inactive”.

For `CN(Cc1ccccn1)C(=O)[C@@]12COC[C@@H]1CN(S(C)(=O)=O)C2`, the cytotoxicity call is “inactive”.

As to `C[C@H]1CN([C@@H](C)CO)C(=O)c2cccc(NC(=O)c3nc4ccccc4s3)c2O[C@@H]1CN(C)Cc1ccc(C(F)(F)F)cc1`, the cytotoxicity call was “active”.

Turning to `COc1ccc(S(=O)(=O)N(C)C[C@@H]2Oc3ccc(NS(=O)(=O)c4cccs4)cc3C(=O)N([C@@H](C)CO)C[C@H]2C)cc1`, the cytotoxicity call is “inactive”.

With `C[C@@H]1O[C@H](O[C@H]2[C@H](OC(=O)[C@]34CCC(C)(C)C[C@@H]3C3=CC[C@@H]5[C@@]6(C)CC[C@H](O[C@@H]7O[C@@H](C)[C@H](O[C@@H]8OC[C@@H](O)[C@H](O)[C@H]8O)[C@@H](O)[C@H]7O)C(C)(C)[C@@H]6CC[C@@]5(C)[C@]3(C)C[C@@H]4O)OC[C@H](O)[C@H]2O)[C@H](O)[C@H](O)[C@H]1O[C@@H]1O[C@H](CO)[C@@H](O)[C@H](O)[C@H]1O`, the cytotoxicity call is “inactive”.

For the molecule `C[C@H]1CCCCO[C@@H](CN(C)Cc2ccccc2)[C@@H](C)CN([C@@H](C)CO)C(=O)c2cc(NC(=O)Nc3cccc4ccccc34)ccc2O1`, the cytotoxicity call is “active”.

On to `C[C@H](CO)N1C[C@H](C)[C@H](CN(C)C(=O)Nc2ccc(C(F)(F)F)cc2)Oc2c(NC(=O)Nc3cccc4ccccc34)cccc2C1=O`, for which the cytotoxicity call is “inactive”.

Take `C[C@H]1CN([C@@H](C)CO)C(=O)Cc2cc(NC(=O)Cc3ccccc3)ccc2O[C@H]1CN(C)S(=O)(=O)c1ccccc1`: the cytotoxicity call was “inactive”.

With `COc1ccc2c3c([nH]c2c1)[C@H](CO)N(C[C@]13CCN(CC1)CC1CCCCC1)C(=O)Nc1cccc(c1)F`, the cytotoxicity call is “active”.

With `C[C@@H]1CN([C@@H](C)CO)C(=O)c2cc(NC(=O)C3CC3)ccc2O[C@H]1CN(C)S(=O)(=O)c1ccc(F)cc1`, the cytotoxicity call is “inactive”.

As for `O=C(Nc1ncc(SCCN2CCCC2)s1)[C@]1(c2ccc(S(=O)(=O)C3CC3)cc2)C[C@H]1C1CCCCC1`, the cytotoxicity call was “active”.

For the molecule `O=C(NCCCN1CCOCC1)Nc1ccc(Cc2ccc(NC(=O)NCCCN3CCOCC3)cc2)cc1`, the cytotoxicity call was “inactive”.

As for `C[C@@H]1CN([C@H](C)CO)C(=O)c2cc(NC(=O)NC3CCCCC3)ccc2O[C@@H]1CN(C)Cc1ccc(Oc2ccccc2)cc1`, the cytotoxicity call was “inactive”.

For `Cc1noc(C)c1NC(=O)N(C)C[C@@H]1OCCCC[C@H](C)Oc2ccc(NC(=O)C3CCCCC3)cc2C(=O)N([C@@H](C)CO)C[C@@H]1C`, the cytotoxicity call was “inactive”.

Regarding `C[C@@H]1CN([C@@H](C)CO)C(=O)c2cc(NS(=O)(=O)c3ccccc3)ccc2O[C@@H]1CN(C)Cc1ccc(Oc2ccccc2)cc1`, the cytotoxicity call is “inactive”.

As to `C[C@H](CO)N1C[C@H](C)[C@@H](CN(C)C(=O)Nc2ccc(F)cc2)Oc2ccc(NC(=O)C3CC3)cc2CC1=O`, the cytotoxicity call was “inactive”.

For `COc1ccc(S(=O)(=O)Nc2ccc3c(c2)C(=O)N([C@H](C)CO)C[C@H](C)[C@H](CN(C)C(=O)Nc2ccc(F)cc2)OCCCC[C@H](C)O3)cc1`, the cytotoxicity call was “inactive”.

For `C[C@H](CO)N1C[C@H](C)[C@H](CN(C)S(=O)(=O)c2ccc(F)cc2)Oc2ccc(NC(=O)Nc3ccc(C(F)(F)F)cc3)cc2C1=O`, the cytotoxicity call is “active”.

Take `COCC#Cc1ccc2c(c1)O[C@@H](CN(C)C(=O)C1CCOCC1)[C@H](C)CN([C@H](C)CO)S2(=O)=O`: the cytotoxicity call was “inactive”.

Take `C[C@H](CO)N1C[C@H](C)[C@@H](CN(C)CC2CC2)OCCCC[C@H](C)Oc2ccc(NC(=O)Cc3ccccc3)cc2C1=O`: the cytotoxicity call was “inactive”.

On to `COC(=O)c1c(C(=O)OC)c2n(c(=O)c1-c1ccccc1)[C@@H]1c3ccccc3O[C@@](COCc3ccc(OC)cc3)([C@@H]1CO[Si](C)(C)C(C)(C)C)N2C`, for which the cytotoxicity call was “inactive”.

On to `COc1ccc(O)c(N)c1`, for which the cytotoxicity call was “inactive”.

In the case of `C[C@@H]1CCCCO[C@@H](CN(C)C(=O)Nc2ccc(C(F)(F)F)cc2)[C@H](C)CN([C@H](C)CO)C(=O)c2cc(NC(=O)Cc3ccccc3)ccc2O1`, the cytotoxicity call was “inactive”.

Turning to `C[C@@H]1CN([C@@H](C)CO)C(=O)c2cc(NC(=O)Nc3ccc(F)cc3)ccc2O[C@H]1CN(C)Cc1ccc(-c2ccccc2)cc1`, the cytotoxicity call was “active”.

Regarding `C[C@@H]1CN([C@H](C)CO)C(=O)c2cc(NC(=O)Nc3ccccc3)ccc2O[C@H]1CN(C)Cc1ccc(C(F)(F)F)cc1`, the cytotoxicity call was “inactive”.

In the case of `C[C@@H]1CN([C@@H](C)CO)C(=O)c2cc(NC(=O)CCC(F)(F)F)ccc2O[C@@H](C)CCCCO[C@H]1CN(C)C(=O)Nc1ccccc1`, the cytotoxicity call was “inactive”.
